# “And” between values parts separate entries of the source, which are not always exact repeats. Identical values can stand only once. More than one record can exist for a structure, and the calls need not agree. The source made the active and inactive calls. How the source made its calls: active means hit-call score of the fitted dose curve at least 0.9, where 1 is the maximum; inactive means score below 0.9.
# Assay: CCTE_Shafer_MEA_acute_per_burst_spike_number_mean: CCTE's Neural Acute Assay for Average Number of Spikes Per Burst, Shafer Lab (AID 2284015);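 further: hits are decreases in mean spikes per burst versus baseline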
# Summary of the method: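 Primary rat cortical neurons on 48-well MEA plates, treated on DIV 13 or 15 at 0.03-40 uM. Spontaneous activity recorded 40 min before and 40 min after compound at 37 C; percent change in mean spikes per single-electrode burst per well, fitted in the loss direction versus DMSO.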
Compound,outcome,AC50
O=c1c(-c2ccc(O)cc2)coc2cc(O)ccc12,inactive,–
O=C(O)c1ccccc1C(c1ccc(O)cc1)c1ccc(O)cc1,inactive,–
CCc1ccc(CCOc2ccc(CC3SC(=O)NC3=O)cc2)nc1 (stereo not given),inactive,–
OC1CCC(C2CCCCC2)CC1 (stereo not given),inactive,–
CC(C)CCCCCCOC(=O)CCCCC(=O)OCCCCCCC(C)C,inactive,–
CCC(=C(c1ccc(O)cc1)c1ccc(OCCN(C)C)cc1)c1ccccc1,–,21 µM (active)
Cc1cc(CCN2CCN(c3nsc4ccccc34)CC2)cc2c1NC(=O)CC2(C)C,–,20 µM (active)
CN(C)C=O,inactive,–
OCCC(F)(F)C(F)(F)C(F)(F)C(F)(F)C(F)(F)C(F)(F)C(F)(F)C(F)(F)F,inactive,–
CN1CCC[C@H]1c1cccnc1,inactive,–
CCCOc1sc(C(=O)N2CCC(c3cc(CN)ccc3F)CC2)c(C)c1Br,inactive,–
NC(=O)N(O)[C@@H]1C=C[C@H](Oc2cccc(Oc3ccc(F)cc3)c2)C1,–,10 µM (active)
CC(C)(C)c1cc(C(C)(C)C)c(O)c(C(C)(C)C)c1,inactive,–
CC#C[C@]1(O)CC[C@H]2[C@@H]3CCC4=CC(=O)CCC4=C3[C@@H](c3ccc(N(C)C)cc3)C[C@@]21C,inactive,32.9 µM (active)
CC(=O)NC1(c2cccc(F)c2)CCN(CC[C@@]2(c3ccc(Cl)c(Cl)c3)CN(c3ccccc3)C(=O)CO2)CC1,inactive,–
Oc1cc2ccccc2c2ccccc12,inactive,–
CCCCCCCCCCCCN1CCCC1=O,inactive,–
CN1CCN(c2ccccc2/C=C2\SCCN(c3ccc(Cl)c(Cl)c3)C2=O)CC1,inactive,–
CC[C@H](c1ccc(O)cc1)[C@@H](CC)c1ccc(O)cc1,inactive,–
CCCCCCCCCCCCc1ccccc1S(=O)(=O)O,inactive,–
CCCCCCCCCCCCCCCS(=O)(=O)Oc1ccccc1,inactive,–

# Assay: CCTE_Shafer_MEA_acute_interburst_interval_mean: CCTE's Neural Acute Assay for Mean Interburst Interval, Shafer Lab (AID 2284016);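 further: percent change of mean interburst interval versus each well's own pre-dose baseline; curves fitted for decrease in interburst interval relative to DMSO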
# Summary of the method: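 Primary rat cortical neurons on 16-electrode MEA wells were recorded 40 min at baseline on DIV 13 or 15, then 40 min after compound (0.03-40 uM), at 37 C. Value is percent change in mean interburst interval per well, DMSO as negative control.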
Compound,outcome,AC50
O=c1c(-c2ccc(O)cc2)coc2cc(O)ccc12,inactive,–
O=C(O)c1ccccc1C(c1ccc(O)cc1)c1ccc(O)cc1,inactive,–
CCc1ccc(CCOc2ccc(CC3SC(=O)NC3=O)cc2)nc1 (stereo not given),inactive,–
OC1CCC(C2CCCCC2)CC1 (stereo not given),inactive,–
CC(C)CCCCCCOC(=O)CCCCC(=O)OCCCCCCC(C)C,inactive,–
CCC(=C(c1ccc(O)cc1)c1ccc(OCCN(C)C)cc1)c1ccccc1,inactive,–
Cc1cc(CCN2CCN(c3nsc4ccccc34)CC2)cc2c1NC(=O)CC2(C)C,–,5.98 µM (active)
CN(C)C=O,inactive,–
OCCC(F)(F)C(F)(F)C(F)(F)C(F)(F)C(F)(F)C(F)(F)C(F)(F)C(F)(F)F,inactive,–
CN1CCC[C@H]1c1cccnc1,inactive,–
CCCOc1sc(C(=O)N2CCC(c3cc(CN)ccc3F)CC2)c(C)c1Br,inactive,–
NC(=O)N(O)[C@@H]1C=C[C@H](Oc2cccc(Oc3ccc(F)cc3)c2)C1,–,2.69 µM (active)
CC(C)(C)c1cc(C(C)(C)C)c(O)c(C(C)(C)C)c1,inactive,–
CC#C[C@]1(O)CC[C@H]2[C@@H]3CCC4=CC(=O)CCC4=C3[C@@H](c3ccc(N(C)C)cc3)C[C@@]21C,inactive,4.16 µM (active)
CC(=O)NC1(c2cccc(F)c2)CCN(CC[C@@]2(c3ccc(Cl)c(Cl)c3)CN(c3ccccc3)C(=O)CO2)CC1,inactive,–
Oc1cc2ccccc2c2ccccc12,inactive,–
CCCCCCCCCCCCN1CCCC1=O,inactive,–
CN1CCN(c2ccccc2/C=C2\SCCN(c3ccc(Cl)c(Cl)c3)C2=O)CC1,inactive,–
CC[C@H](c1ccc(O)cc1)[C@@H](CC)c1ccc(O)cc1,inactive,–
CCCCCCCCCCCCc1ccccc1S(=O)(=O)O,inactive,–
CCCCCCCCCCCCCCCS(=O)(=O)Oc1ccccc1,inactive,–

# Assay: CCTE_Shafer_MEA_acute_burst_percentage_mean: CCTE's Neural Acute Assay for Percentage of Spikes in a Burst, Shafer Lab (AID 2284017);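 on AC50: curve fitted for loss of signal so potency reflects decreased burst percentage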
# Summary of the method: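 Primary rat cortical neurons on 16-electrode MEA wells; 40 min baseline recorded at DIV 13 or 15, then 40 min after compound (0.03-40 uM) at 37 C. Well-mean fraction of spikes in single-electrode bursts; percent change from baseline, DMSO as negative control.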
Compound,outcome,AC50
O=c1c(-c2ccc(O)cc2)coc2cc(O)ccc12,inactive,–
O=C(O)c1ccccc1C(c1ccc(O)cc1)c1ccc(O)cc1,–,20 µM (active)
CCc1ccc(CCOc2ccc(CC3SC(=O)NC3=O)cc2)nc1 (stereo not given),inactive,–
OC1CCC(C2CCCCC2)CC1 (stereo not given),–,27.3 µM (active)
CC(C)CCCCCCOC(=O)CCCCC(=O)OCCCCCCC(C)C,inactive,–
CCC(=C(c1ccc(O)cc1)c1ccc(OCCN(C)C)cc1)c1ccccc1,–,20.6 µM (active)
Cc1cc(CCN2CCN(c3nsc4ccccc34)CC2)cc2c1NC(=O)CC2(C)C,–,32.1 µM (active)
CN(C)C=O,inactive,–
OCCC(F)(F)C(F)(F)C(F)(F)C(F)(F)C(F)(F)C(F)(F)C(F)(F)C(F)(F)F,inactive,–
CN1CCC[C@H]1c1cccnc1,inactive,–
CCCOc1sc(C(=O)N2CCC(c3cc(CN)ccc3F)CC2)c(C)c1Br,inactive,–
NC(=O)N(O)[C@@H]1C=C[C@H](Oc2cccc(Oc3ccc(F)cc3)c2)C1,–,12.9 µM (active)
CC(C)(C)c1cc(C(C)(C)C)c(O)c(C(C)(C)C)c1,inactive,–
CC#C[C@]1(O)CC[C@H]2[C@@H]3CCC4=CC(=O)CCC4=C3[C@@H](c3ccc(N(C)C)cc3)C[C@@]21C,–,16.3 µM (active) and 5.2 µM (active)
CC(=O)NC1(c2cccc(F)c2)CCN(CC[C@@]2(c3ccc(Cl)c(Cl)c3)CN(c3ccccc3)C(=O)CO2)CC1,–,8.94 µM (active)
Oc1cc2ccccc2c2ccccc12,inactive,–
CCCCCCCCCCCCN1CCCC1=O,inactive,–
CN1CCN(c2ccccc2/C=C2\SCCN(c3ccc(Cl)c(Cl)c3)C2=O)CC1,–,0.128 µM (active)
CC[C@H](c1ccc(O)cc1)[C@@H](CC)c1ccc(O)cc1,inactive,–
CCCCCCCCCCCCc1ccccc1S(=O)(=O)O,inactive,–
CCCCCCCCCCCCCCCS(=O)(=O)Oc1ccccc1,inactive,–

# — PubChem BioAssay (EPA / NIEHS)
